# Compound activity as filed in PubChem.
# Shown are actives, neighbours in structure and some others; about 15% of the full set was active somewhere.
# ELG1 DNA repair = blocks ELG1-dependent DNA repair in HEK293T cells; actives 2.3% (n = 330,000); HEK293T ELG1-luciferase reporter, luminescence, 16 h; DNA damage induced by 5-fluorouridine; Potency, µM (series often up to 46.1 µM), without a hit: top-dose activity change, negative = inhibition, hits mostly inhibitors; AID 504467; further: nearly all actives have a fitted effect of over 55% in size
#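 HEK293T cells expressing luciferase-tagged ELG1 (2,000/well) received 5-Fluorouridine plus compound or DMSO for 16 hr at 37 °C. Luciferase was read by ONE-Glo luminescence after 30 min at room temperature.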
# DT40 TDP1 CPT = growth inhibition of DT40 Tdp1-/-;hTDP1 cells with camptothecin (screen for TDP1 inhibitors); chicken DT40 Tdp1-/-;hTDP1 cells + 20 nM CPT, ATP luminescence, 48 h; Potency, µM (top dose mostly 46.2 µM), for the others: top-dose activity change, negative = growth inhibition, usual class: inhibitors; actives 12% (n = 420,000); further: nearly all actives have a fitted effect of over 55% in size
#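 Chicken DT40 Tdp1-/- cells stably complemented with human TDP1 were seeded at 400 cells/well in medium containing 20 nM camptothecin, exposed to pin-transferred compounds, and grown at 37 °C for at least 48 hr. Viability was read as ATP luminescence.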
# ALOX12 inh = ALOX12 (human) lipoxygenase inhibition; P18054; purified 12hLO, xylenol orange hydroperoxide absorbance; Potency, µM (highest dose often 108 µM), without a hit: at the top dose activity change, negative = inhibition, usual class: inhibitors; actives 1.1% (n = 580,000)
#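 Purified human 12hLO at 150 nM in 25 mM Hepes, 0.01% Triton X-100, pH 7.0, preincubated 15 min at room temperature with compound. Reaction started with 40 uM arachidonic acid, 30 min at room temperature. Hydroperoxide measured by Fe-xylenol orange, 573/405 nm absorbance ratio.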
# RORgamma inh = blocks mouse ROR gamma transcriptional activity | P51450 | Drosophila S2 Gal4-RORgamma UAS-luciferase reporter, 20 h | Potency, µM (titrated, usually from 53.6 µM), without a hit: at the top dose activity change, negative = inhibition, usual class: inhibitors | actives 5.4% (n = 310,000); further: nearly all actives have a fitted effect of over 60% in size
#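 Schneider cells (Drosophila), stable Gal4 DBD–ROR gamma + UAS-luc; 1 hr cmpd preincubation; Cu2+ induction 700 uM final; 20 hr ambient; luminescence.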
# Gal4-VP16 FLuc = Gal4-VP16 reporter inhibition counter-screen. AID 2546. actives 3.5% (n = 310,000). Potency, µM (top dose mostly 53.6 µM), inactives show at the highest dose activity, negative = inhibition, usual class: inhibitors. Drosophila S2 Gal4-VP16 UAS-luciferase, luminescence, 20 h;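 further: Gal4-VP16 expression switched on by copper sulfate through the metallothionein promoter; nearly all actives have a fitted effect of over 50% in size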
# DT40 TDP1 no CPT = qHTS for Inhibitors of human tyrosyl-DNA phosphodiesterase 1 (TDP1): qHTS in cells in absence of CPT | actives 15% (n = 420,000) | DT40 Tdp1-/- hTDP1 cells, no CPT, ATP luminescence, 48 h | Potency, µM (series often up to 46.2 µM), for inactives: top-dose activity change, negative = growth inhibition, most hits filed as inhibitors; further: nearly all actives have a fitted effect of over 55% in size
#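 Growth of hTDP1-complemented DT40 Tdp1-knockout cells is measured by ATP luminescence after at least 48 hr compound exposure at 37 °C, with DMSO substituting for the 20 nM CPT used in the parallel screen.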
# * = called active by the depositor; ? = inconclusive; . = no result given; [ ] = another dose, or the depositor's remark. The call rests on the fitted dose curve; in most records, active means well fitted curve in the direction sought with a large enough effect; inconclusive means small, poorly fitted or top-dose-only effect, or another doubt; inactive means no such curve, though single readings can be large; an effect the other way counts as inactive or inconclusive. On the % scale 0 is the no-effect control and ±100 the full control effect; potency means the concentration at half of the fitted maximal effect.
SMILES,ELG1 DNA repair,DT40 TDP1 CPT,ALOX12 inh,RORgamma inh,Gal4-VP16 FLuc,DT40 TDP1 no CPT
N#Cc1ccc(C(=O)N2CCC(Cc3nc(-c4ccccc4)n[nH]3)C2)cc1 (centres undefined),.,.,24.4%,.,.,.
CCc1ccc(-n2nc3ccc(NC(=O)COc4ccc(OC)cc4)cc3n2)cc1,.,-14.9%,?,.,.,-3.2%
COc1ccc(-c2ccc(C(=O)NC3CCCCC3)c3occc23)c(C)c1,.,20.6µM*,-5.6%,.,.,18.4µM*
Fc1ccc(C2=NNC(=NCc3ccccc3)SC2)cc1F,?,-17.3%,-1.6%,14.1µM*,-26.0%,?
Cc1ccc(NN2C(=O)C=C(c3ccccc3)C2=O)cc1,?,5.8µM*,?,3.55µM*,5.01µM*,7.31µM*
CCC1(C)Nc2ccccc2C(=O)N1O (centres undefined),1.9%,-21.9%,0.631µM*,?,-29.1%,-12.5%
O=C(NCc1ccnc(OCC(F)(F)F)c1)c1cccs1,.,.,21.4%,.,.,.
COC(=O)c1ccc(OC(=O)c2ccc3c(c2)NC(=O)CS3)c(OC)c1,.,.,0.0%,.,.,.
CC(=O)Nc1ccc(Nc2cc(C)nc3c(-c4ccc(Cl)cc4)c(C)nn23)cc1,-14.9%,?,-14.4%,11.2µM*,7.08µM*,?
O=C(N/N=C/c1cccc(O)c1)c1ccc(COc2cccc3cccnc23)cc1,19.4%,-29.9%,6.4%,45.0%,-4.2%,?
COc1ccccc1CN1CCOCC2(C1)CN([S+](=O)([O-])c1ccccc1)C2,.,.,3.7%[176 µM],.,.,.
Cc1ccc(C)c(OCC(=O)Nc2ccc(S(=O)(=O)Nc3nccs3)cc2)c1C,.,.,22.6%,.,.,.
CN1CCN(C(=O)Cn2ccc3c(Br)cccc32)CC1,.,.,-4.5%,.,.,.
CCOC(=O)N1CCN(C(=O)c2ccc3nc(SCc4ccc(F)cc4)n(C)c3c2)CC1,13µM*,23.1µM*,147.7%,?,-11.1%,20.6µM*
COCCn1c(C)c(C)c(S(=O)(=O)c2ccc(F)cc2)c1NC(=O)c1cccs1,.,.,-24.9%,.,.,.
COCCCNC(=O)c1oc2c(c1C)-c1nn(Cc3cccc(Cl)c3)cc1CC2,.,20.6µM*,-22.0%,.,.,18.4µM*
CCOCC(=O)NC1CCc2cc(OC)c(OC)c(OC)c2-c2ccc(SC)c(=O)cc21 (centres undefined),.,0.0146µM*,?,.,.,0.164µM*
Cc1csc(NC(=O)CCc2c(C)nc3cc(-c4cccc(F)c4)nn3c2C)n1,?,16.4µM*,9.2%[57.4 µM],?,?,20.6µM*
CCOC(=O)NC1CCc2cc(OC)c(OC)c(OC)c2-c2ccc(SC)c(=O)cc21 (centres undefined),.,0.0103µM*,?,.,.,0.0164µM*
CCn1c(=O)c(C(=O)NCc2ccc(Cl)cc2)c(O)c2ccccc21,-0.9%,20.6µM*,3.9%,?,6.5%,?
O=C(NCc1nnc2c(-c3nc(C4CC4)no3)cccn12)c1cccc(F)c1,.,.,52.3%,.,.,.
CC(=O)OCC1=C(C(=O)O)N2C(=O)C(NC(=O)c3ccc(COc4ccc(Cl)cc4)o3)C2SC1 (centres undefined),-2.7%,-4.0%,39.8µM*,-4.9%,8.2%,?
Cc1cc[n+](CC(=O)c2cccc([N+](=O)[O-])c2)c2ccccc12,-17.6%,8.5%,?,?,-1.9%,-25.0%
